These entries were drawn from the full list.
aSyn 5UTR act – Activators working through SNCA 5'UTR binding (MLPCN) | hit rate 7.1% among 300,000 | alpha-synuclein 5'UTR reporter, activators screen | activity score, % (tested at 7.5 µM), hits read low | AID 1814; in the data active = activity score below about -60%
* = called active by the depositor.

SMILES | aSyn 5UTR act
CCc1cccc(NC(=O)Nc2cccs2)c1 | -243*
c1ccc(CSc2nnc(-c3cccnc3)o2)cc1 | -123*
CC1C/C(=C/c2ccncc2)C(=O)/C(=C/c2ccncc2)C1 (stereo not given) | -107*
COc1ccc(NC(=S)Nc2ccc3nccnc3c2)cc1 | -227*
Cc1ccc(NCc2nc3ccccc3n2C)cc1C | -113*
Cc1ccc(OCn2c(=O)sc3ccccc32)cc1 | -158*
Cc1c(C(=O)Nc2nc3ccccc3[nH]2)cccc1[N+](=O)[O-] | -167*
COc1ccc(-c2cn(CC3CCCCC3)nn2)cc1 | -120*
COc1ccccc1NC(=O)/C=C/c1ccc2c(c1)OCO2 | -167*
Cc1ccccc1OCC(=O)NC1=NCCS1 | -77*
N=C1CCCN1CC(=O)c1ccc(Br)cc1 | -87*
CCOC(=O)c1[nH]c2ccccc2c1NC(=S)Nc1ccccc1 | -70*
O=C(Nc1ccc2nc(-c3cccnc3)[nH]c2c1)C1CCCCC1 | -72*
Cc1ccc(-c2nc3nc4ccccc4nc3n2Cc2ccco2)cc1 | -125*
Cc1ccccc1C(=O)Nc1nnc(-c2ccco2)s1 | 65
Oc1ccc(-c2nnc(SCc3ccccc3)o2)cc1 | -138*
Cn1cc(/C=N/n2cnc3scc(-c4ccc(Cl)cc4)c3c2=O)c2ccccc21 | 87
Cc1nnc(SCc2ccc(F)cc2Cl)s1 | -81*
CC1CN(c2ccc([N+](=O)[O-])c(NCCOc3ccc(Cl)cc3)c2)CC(C)N1 (stereo not given) | 104
CCc1nnc(NC(=O)C2Cc3ccccc3CN2S(=O)(=O)c2c(C)c(C)cc(C)c2C)s1 (stereo not given) | -104*
O=C1/C(=C\Nc2ccc(Cl)cc2)CCN1c1ncccn1 | -158*
CC1(C)CN=C(N(Cc2ccccc2)C(=O)Nc2ccccc2)S1 | -154*
COc1ccc(/C=C/c2cc(-c3ccc(C)cc3)o[n+]2C)cc1 | 89
Cc1ccccc1-c1nc2ccccc2[nH]1 | -134*
CCOc1ccc2nc(NC(=O)c3ccccn3)sc2c1 | 80
SMILES | aSyn 5UTR act
C=CCSC1=NNC(c2ccc(C(C)(C)C)cc2)=NN1 | -89*
O=C(CCc1nnc(CCCc2ccccc2)o1)N1CCCCCC1 | -149*
Cc1ccc(SCc2cc(=O)n3ccsc3n2)c(C)c1 | -79*
O=C(Nc1ccc(Br)cn1)c1ccc(Br)s1 | -198*
COc1ccc(N/C=C/C(=O)c2ccc(Cl)cc2)cc1 | -105*
COc1ccc2c(c1)CCc1sc(NC(=O)c3ccco3)nc1-2 | -114*
CN(C)/C=N/c1c(C#N)cnn1-c1nc2ccccc2s1 | -96*
CCOc1ccc(NC(=O)Nc2ccccc2SC)cc1 | -142*
Cc1nc2ccc(NC(=O)NCCO)cc2s1 | -64*
Cc1cc(C(=O)COC(=O)c2ccc(Cl)c(S(N)(=O)=O)c2)c(C)n1CC1CCCO1 (stereo not given) | -104*
O=C(N/N=C\c1cc(Br)cs1)C1COc2ccccc2O1 (stereo not given) | -127*
COCCNC(=O)c1ccc2c(Cl)c3c(nc2c1)CCC3 | -145*
C=CCNCCCCOc1ccc(OCc2ccccc2)cc1 | -80*
O=C(CC12CC3CC(CC(C3)C1)C2)NC(=S)NCc1ccccc1 | 52
O=C(OCc1ccccc1)c1cccc(-c2nnc(-c3ccccc3)o2)c1 | -69*
O=C(Nc1ccc(-c2cn3ccsc3n2)cc1)C1CCCC1 | -95*
O=C(Nc1cnc2ccccn2c1=O)c1ccc(F)cc1 | -92*
Cc1cc(N/N=C/c2ccccc2)nc(N2CCOCC2)n1 | -83*
O=C(Nc1nnc(-c2ccccc2)s1)c1ccccc1F | -152*
CC(Cc1ccccc1)NC(=O)c1cc2ccccc2o1 (stereo not given) | -162*
COc1ccc(-c2ccc(SC)nn2)cc1 | 75
O=C(c1cccc(COc2ccc(Cl)cc2Cl)c1)N1CCN(c2ccccn2)CC1 | -164*
COc1ccc(C(=O)NCCS(=O)(=O)NCCc2ccccc2)cc1 | -72*
Cc1ccc(NNc2c(C)nc3ccccc3nc2=O)cc1 | -112*
COc1ccccc1/C=C/C1(C(=O)NC2CCCC2)CC(=O)N1c1ccccc1 (stereo not given) | -138*
SMILES | aSyn 5UTR act
COc1ccc(O)c(C(=O)CC(=O)c2ccccc2C)c1 | -100*
CCOC(=O)c1cnn(-c2cc(C)c3ccccc3n2)c1N | -65*
COc1ccc(OCc2nc(N)nc(Nc3ccc(C)cc3)n2)cc1 | -69*
Cc1ccc(NC(=O)CCc2ccc(C)o2)c(Br)c1 | -72*
O=C(NCc1ccccn1)Nc1cccc(Cl)c1 | -177*
Oc1ccc(N=Nc2ccc3c(c2)OCCO3)c2cccnc12 | 104
O=C(Nc1cccc(Cl)c1)c1ccc(Cn2cc(Cl)cn2)cc1 | -70*
CO/N=C/CC(=O)c1cnc(-c2ccc(Cl)cc2)s1 | -79*
c1ccc(-c2noc(-c3cccnc3)n2)cc1 | -198*
COC(=O)c1ccccc1NC(=O)CC(=O)Nc1ccccc1C(=O)OC | -64*
CC(=O)N(/N=C1/C(=O)Nc2ccccc21)c1ccccc1 | -114*
CN1CCN(c2ccc(NC(=O)c3cc4ccccc4o3)cc2)CC1 | -64*
O=[N+]([O-])c1cc(C=Nc2ccc3ccccc3c2)ccc1Br | -119*
CC(=O)c1cc(NC(=O)c2ccc(C)cc2)c(=O)oc1C | -117*
COc1ccc(-c2nc3ccc([N+](=O)[O-])cc3o2)cc1 | -192*
Cc1cc(C)nc(N/N=C/c2cccc(Cl)c2)n1 | -93*
CCOc1ccc(NC(=O)c2oc3ccccc3c2NC(=O)CC)cc1 | -123*
CN1CCN(C2Cc3cc(Cl)ccc3Sc3cc(F)ccc32)CC1 (stereo not given) | 101
CSc1ccccc1C(=O)Nc1nc2ccccc2c(=O)[nH]1 | -122*
Cc1ccc(-c2nn(-c3ccccc3)cc2NC(=O)CCl)cc1 | -71*
O=C(Nc1ccon1)c1cc2c(s1)CCCC2 | -113*
Cc1sc(NC(=O)c2ccc(F)cc2)c(CN2CCCCCC2)c1C | -174*
Nc1c(C(=O)Nc2nc3ccccc3s2)sc2nc(-c3cccs3)ccc12 | 106
COc1ccccc1/C=C/C=N/NC(=O)c1ccccn1 | -74*
NNC(=O)COc1ccccc1[N+](=O)[O-] | -87*
SMILES | aSyn 5UTR act
COc1ccccc1/C=C/C(=O)NCCC1=CCCCC1 | -150*
O=[N+]([O-])c1ccc(/C=N/Nc2ccccn2)cc1 | -188*
CC(C)C(=O)Nc1nc2cc3c(cc2s1)OCO3 | -179*
C/C(=N\Nc1nccnc1Cl)c1ccc(O)c(C)c1 | -180*
COc1cccc(-c2ncc3ccccn23)c1 | -124*
CCCc1c(C(=O)N/N=C/C(C)=C/c2ccccc2)nnn1-c1nonc1N | -67*
CCc1ccc(NC(=S)Nc2cccc(OC)c2)cc1 | -109*
CC(=O)Oc1ccccc1-c1nc(/C=C/c2ccccc2)no1 | -162*
COc1cccc(-c2nnn(CC(C)=O)n2)c1 | -122*
Cc1cc(C(=O)NNC(=S)NC2CCCCC2)cs1 | -77*
CCOC(=O)c1ccc(OS(=O)(=O)c2ccccc2)c(OC)c1 | -195*
CCCCC1CCC(c2nc(-c3ccccn3)no2)CC1 (stereo not given) | 97
Clc1ccc(-c2cc(CSc3cccc(Cl)c3)on2)cc1 | -67*
Cc1ccc(OCCn2c(NC(=O)c3ccco3)nc3ccccc32)cc1 | 67
COc1ccc(-n2nc3cc(C)c(NC(=O)CC(C)C)cc3n2)cc1 | -123*
